# Measurements reported in the supplement of paper PMC8387472.
# ± gives the standard deviation of the averaged measurements.
# Tested on: mESC LDLR-Dup GFP reporter (SpCas9 MH-deletion repair)
# Experiment: fraction of GFP+ cells relative to DMSO control (fold change); higher = more MH-deletion repair to in-frame LDLR (or more editing)
# Details: 2 µM; 7 days post-transfection
row,SMILES,fraction of GFP+ cells
1,CC(=O)Nc1ccc(NC(=S)NC(=O)c2ccc(C(C)(C)C)cc2)cc1 [Tenovin-1],0.623 ± 0.14
2,NC(=O)c1cccnc1 [Nicotinamide (Vitamin B3)],1.74 ± 0.82
3,Nc1nc(N)c(N=O)c(OCC2CCCCC2)n1,0.999 ± 0.11
4,O=C1C[C@@H](c2ccc(O)cc2)Oc2cc(O)cc(O)c21 [Naringenin],0.997 ± 0.18
5,Nc1ccn(C[C@@H](CO)OCP(=O)(O)O)c(=O)n1 [Cidofovir],1.02 ± 0.1
6,CN1CCc2c(c3ccccc3n2Cc2ccc(C(=O)NO)cc2)C1 [Tubastatin A],0.802 ± 0.093
